Reference: PubChem BioAssay AID2279 (Southern Research Specialized Biocontainment Screening …, 2010)
Measured potencies and affinities stand elsewhere. Activity calls are given as the source filed them. No rule for the calls is given here.

experiment: CCR5-tropic HIV-1 fusion blockers – cell-based, CCR5-tropic Env, dose response (AID 2279); conditions: CCR5-tropic HIV-1 Env, reporter read-out; series mostly up to 50 µM

outcome, inactive:
Cc1noc(NS(=O)(=O)c2ccc(NC(=O)Nc3ccc(Cl)c(Cl)c3)cc2)c1C
CC(Oc1ccc(Cl)cc1Cl)C(=O)Nc1ccc(S(=O)(=O)Nc2cnc3ccccc3n2)cc1 (stereo not given)
N#Cc1c(-c2ccccc2)nc(SCc2cccc(Cl)c2)[nH]c1=O
CCOc1cc(/C=N/NC(=O)c2ccc(-c3csc(Nc4ccc(C)cc4)n3)cc2)ccc1OCC(=O)O
O=C(O)COc1ccccc1/C=N/NC(=O)CSc1nnc(SCc2cccc3ccccc23)s1
O=C(O)CN1C(=O)/C(=C\c2cccc(OCc3ccc(Cl)cc3Cl)c2)SC1=S
Cc1c(Cl)cccc1NS(=O)(=O)c1ccc2c(c1)C1C=CCC1C(c1ccc(C(=O)O)cc1)N2 (stereo not given)
O=C(N/N=C/c1cc(Cl)cc([N+](=O)[O-])c1O)c1ccccc1NS(=O)(=O)c1cccs1
CCOc1cc(/C=C2\C(=O)N(c3cccc(C(=O)O)c3)N=C2C(F)(F)F)ccc1OCC(=O)Nc1ccccc1OC
O=C(O)CN1C(=O)/C(=C\c2cccc(OCc3ccc(Cl)cc3)c2)SC1=S
O=C(NCc1ccccc1)c1ccc2c(=O)[nH]c3c(C(=O)NCC4CCCO4)sc(=S)n3c2c1 (stereo not given)
CN1C(=O)/C(=C/c2ccc(C(=O)Nc3ccc(O)cc3C(=O)O)cc2)SC1=S
O=C(O)CN1C(=O)/C(=C\c2cc(Br)ccc2OCc2ccc(Cl)cc2)SC1=S
O=C(Nc1ccc(Br)cc1C(=O)O)c1ccc2c(c1)C(=O)N(Cc1ccccc1)C2=O
Cc1ccccc1N/N=C/c1sc(=O)n(Cc2cccc(C(=O)O)c2)c1Cl
COc1cc(/C=C2\S/C(=N/S(=O)(=O)c3ccc(C)cc3)NC2=O)c([N+](=O)[O-])cc1OC
O=C(O)C1Nc2c(cccc2C(F)(F)F)C2C=CCC12 (stereo not given)
C/C(=N\Nc1ccc(C(=O)O)cc1)c1ccc2c(c1)Nc1ccccc1S2
O=C(Nc1ccc(C(=O)O)cc1)/C(=C\C=C\c1ccccc1)NC(=O)c1cccc(Br)c1
COc1cccc(-c2coc3c(C)c4oc(=O)c(CCC(=O)O)c(C)c4cc23)c1
Cc1ccccc1N=C1NC(=O)/C(=C/c2cccn2-c2cccc(C(=O)O)c2)S1
O=C1/C(=C2\C(=O)N(Cc3ccc(F)cc3)c3ccccc32)SC(=S)N1CCS(=O)(=O)O
Cc1cc(/C=C2/C(=N)N3C(=NC2=O)SN=C3S(C)(=O)=O)c(C)n1-c1ccccc1
CCOC(=O)c1sc(N2C(=O)C(O)=C(C(=O)c3ccco3)C2c2ccc([N+](=O)[O-])cc2)nc1C (stereo not given)
CC(C)(C)CC(C)(C)c1ccc(OCC(=O)N/N=C/c2ccc(S(=O)(=O)O)o2)cc1
O=C(O)c1ccc(Nc2nc(-c3cc4ccccc4oc3=O)cs2)cc1O
COc1ccc(-c2coc3c(C)c4oc(=O)c(CCC(=O)O)c(C)c4cc23)cc1
O=C1N=c2ccc(Br)cc2=C1c1sc(=S)n(NS(=O)(=O)c2ccccc2)c1O
O=C(O)CN1C(=O)/C(=C\c2cc(Br)ccc2OCc2ccccc2Cl)SC1=S
CCOC(=O)C1=C(C)N=c2s/c(=C\c3ccc(OCC(=O)O)c(OC)c3)c(=O)n2C1c1ccc(OC)cc1 (stereo not given)
CCOc1ccc(C2C(C(=O)Nc3ccccc3)=C(C)N=c3s/c(=C/c4cccc(OCC(=O)O)c4)c(=O)n32)cc1 (stereo not given)
O=C(O)CN1C(=O)/C(=C\c2cc(Br)ccc2OCc2ccc([N+](=O)[O-])cc2)SC1=S
Oc1c(Br)cc(Br)c(/C=N/n2c(-c3ccccc3)n[nH]c2=S)c1Br
Cc1cc(C)c2nc(N3C(=O)C(O)=C(C(=O)c4ccco4)C3c3ccco3)sc2c1 (stereo not given)
COc1cc(/C=C2/C(=O)NN(c3ccc(Cl)cc3)C2=O)ccc1OC(=O)c1ccco1
